From PubChem BioAssay
For some assays here: Entries with a potency or affinity are not part of this list. The source made the active and inactive calls. Unless noted, no rule for the calls is given here.

How the values were obtained:
[1] = antimalarial activity against Dd2 strain (AID 2302;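 active = growth inhibition above 50% at the single 2 µM test dose, taken to imply half-maximal potency below 2 µM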;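 also: 0% = DMSO untreated growth and 100% = chloroquine plus artemisinin killed control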); settings: P. falciparum Dd2 in RBCs, LDH growth readout, 72 h; at 2 µM; active compounds read high
[2] = HepG2 cytotoxicity, primary screen, cytotoxicity control for P. falciparum antimalarial project, cell-based, ATP luminescence (AID 2303;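 active = inhibition above 50%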;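 also: 0% = DMSO wells and 100% = digitonin-killed cells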); settings: HepG2 viability, 24-48 h, at 10 µM, active compounds read high
[3] = target: L-lactate dehydrogenase (Plasmodium falciparum (isolate CDC / Honduras)) (UniProt Q27743); assay: PfLDH activity inhibition – cell lysate, 3D7 strain, counter-screen for P. falciparum growth inhibition project (AID 2304);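 also: 0% = vehicle and 100% = reference inhibitor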; settings: P. falciparum 3D7 crude extract, LDH APAD/NBT absorbance; at 2 µM; active compounds read high
L-lactate dehydrogenase (Plasmodium falciparum (isolate CDC / Honduras)), sequence (Q27743 whole entry, looked up): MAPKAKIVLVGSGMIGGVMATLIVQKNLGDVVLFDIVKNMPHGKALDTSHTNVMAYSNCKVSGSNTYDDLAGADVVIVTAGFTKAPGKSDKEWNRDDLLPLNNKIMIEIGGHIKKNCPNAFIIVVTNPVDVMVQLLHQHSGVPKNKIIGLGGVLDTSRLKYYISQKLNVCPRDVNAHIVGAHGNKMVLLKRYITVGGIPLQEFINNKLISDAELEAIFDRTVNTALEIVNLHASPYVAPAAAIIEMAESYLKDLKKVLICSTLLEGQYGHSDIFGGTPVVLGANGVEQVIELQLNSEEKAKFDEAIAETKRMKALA

[4] = inhibition of 3D7 malaria parasite growth – strain 3D7 (AID 2306);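 also: 0% = DMSO wells and 100% = chloroquine plus artemisinin control wells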; settings: P. falciparum 3D7 erythrocytic growth, LDH absorbance, 72 h; at 2 µM; active compounds read high
[5] = target: Calcium-dependent protein kinase 1 (Plasmodium falciparum (isolate 3D7)) (UniProt P62344); assay: PfCDPK1 kinase inhibitors, biochemical, TCAMS library (AID 1159585; cut-off not given, nearly all actives have IC50 up to about 0.98 µM;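 also: inhibitors leave more ATP so luminescence rises with inhibition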); settings: recombinant PfCDPK1, Kinase-Glo ATP depletion luminescence
Calcium-dependent protein kinase 1 (Plasmodium falciparum (isolate 3D7)), sequence (P62344 whole entry, looked up): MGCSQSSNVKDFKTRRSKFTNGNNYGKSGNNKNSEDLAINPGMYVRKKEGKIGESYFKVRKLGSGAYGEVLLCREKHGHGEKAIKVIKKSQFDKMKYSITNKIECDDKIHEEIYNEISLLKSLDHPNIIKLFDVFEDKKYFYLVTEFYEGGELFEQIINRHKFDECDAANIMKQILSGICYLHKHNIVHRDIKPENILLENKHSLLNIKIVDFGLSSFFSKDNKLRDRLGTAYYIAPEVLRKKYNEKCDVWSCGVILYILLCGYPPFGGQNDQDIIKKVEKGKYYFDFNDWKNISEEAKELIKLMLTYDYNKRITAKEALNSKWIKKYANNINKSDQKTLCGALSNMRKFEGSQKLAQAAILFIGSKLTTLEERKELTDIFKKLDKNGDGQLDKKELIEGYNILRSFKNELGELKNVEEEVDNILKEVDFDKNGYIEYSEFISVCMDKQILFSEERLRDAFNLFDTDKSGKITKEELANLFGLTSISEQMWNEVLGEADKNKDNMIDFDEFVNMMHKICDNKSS

[6] = target: Plasmodium falciparum protein kinase 6 (PK6, PF3D7_1337100) (UniProt Q8IDW1); assay: PfPK6 kinase inhibitors, biochemical, TCAMS library (AID 1159586); settings: recombinant PfPK6, Kinase-Glo ATP depletion luminescence
Plasmodium falciparum protein kinase 6 (PK6, PF3D7_1337100), sequence (Q8IDW1 1-305): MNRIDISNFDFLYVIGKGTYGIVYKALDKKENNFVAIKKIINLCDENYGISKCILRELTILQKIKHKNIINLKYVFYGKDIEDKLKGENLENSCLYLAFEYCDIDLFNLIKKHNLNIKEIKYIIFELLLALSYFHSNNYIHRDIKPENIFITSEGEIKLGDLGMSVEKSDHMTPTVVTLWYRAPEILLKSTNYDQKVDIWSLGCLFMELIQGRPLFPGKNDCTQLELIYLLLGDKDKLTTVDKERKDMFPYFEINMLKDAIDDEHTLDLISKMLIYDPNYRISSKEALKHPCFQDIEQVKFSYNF

[7] = target: Protein kinase 7 (PK7), Plasmodium falciparum 3D7 (PF3D7_0213400) (UniProt Q7YTF7); assay: inhibition of Plasmodium PK7 catalytic activity – biochemical, TCAMS antimalarial set, Kinase-Glo luminescence (AID 1159587); settings: recombinant PfPK7, Kinase-Glo ATP depletion luminescence
Protein kinase 7 (PK7), Plasmodium falciparum 3D7 (PF3D7_0213400), sequence (Q7YTF7 1-343): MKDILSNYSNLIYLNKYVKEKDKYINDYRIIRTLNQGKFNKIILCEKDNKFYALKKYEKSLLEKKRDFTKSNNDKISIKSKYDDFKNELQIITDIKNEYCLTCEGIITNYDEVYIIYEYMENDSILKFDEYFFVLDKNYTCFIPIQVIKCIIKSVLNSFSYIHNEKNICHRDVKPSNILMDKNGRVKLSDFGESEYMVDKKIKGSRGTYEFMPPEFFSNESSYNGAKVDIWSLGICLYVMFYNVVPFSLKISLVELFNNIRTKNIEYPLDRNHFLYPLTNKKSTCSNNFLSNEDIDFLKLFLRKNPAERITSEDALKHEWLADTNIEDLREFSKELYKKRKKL

[8] = target: Calcium-dependent protein kinase 4 (Plasmodium falciparum (isolate 3D7)) (UniProt Q8IBS5); assay: PfCDPK4 kinase inhibitors, biochemical, TCAMS library (AID 1159588; cut-off not given, nearly all actives have IC50 up to about 0.91 µM); settings: recombinant PfCDPK4, Kinase-Glo ATP depletion luminescence
Calcium-dependent protein kinase 4 (Plasmodium falciparum (isolate 3D7)), sequence (Q8IBS5 whole entry, looked up): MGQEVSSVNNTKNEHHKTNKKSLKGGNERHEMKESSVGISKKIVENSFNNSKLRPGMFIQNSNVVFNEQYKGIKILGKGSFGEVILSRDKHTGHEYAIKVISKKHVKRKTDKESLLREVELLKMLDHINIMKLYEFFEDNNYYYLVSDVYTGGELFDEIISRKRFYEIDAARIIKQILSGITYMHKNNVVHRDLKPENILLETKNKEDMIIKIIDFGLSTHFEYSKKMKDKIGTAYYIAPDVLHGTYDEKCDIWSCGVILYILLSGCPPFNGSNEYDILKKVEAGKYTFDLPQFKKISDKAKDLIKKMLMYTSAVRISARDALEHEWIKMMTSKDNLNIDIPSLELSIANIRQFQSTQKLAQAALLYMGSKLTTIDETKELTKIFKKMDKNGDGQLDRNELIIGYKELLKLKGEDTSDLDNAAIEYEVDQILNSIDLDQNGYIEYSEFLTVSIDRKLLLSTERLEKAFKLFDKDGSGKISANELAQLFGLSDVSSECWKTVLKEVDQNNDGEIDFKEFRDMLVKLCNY

COCCNCc1ncsc1-c1ccc2c(Nc3ccc(Oc4ccccc4)cc3)ccnc2c1
active: growth inhibition [1] 93% | growth inhibition [4] 91%
inactive: inhibition [2] 34% | inhibition [3] -7% | outcome [5] | outcome [6] | outcome [7] | outcome [8]

Cc1ccccc1C1CCN(c2ccc(C(=O)Nc3ccc(F)cc3)cn2)CC1
active: growth inhibition [1] 96% | growth inhibition [4] 96%
inactive: inhibition [2] 45% | inhibition [3] -1% | outcome [5] | outcome [6] | outcome [7] | outcome [8]

CN1CCC(N(C)C(=O)C=Cc2cn(-c3ccccc3)nc2-c2cc3ccccc3o2)CC1
inactive: growth inhibition [1] 5% | inhibition [2] 38% | inhibition [3] 2% | outcome [5] | outcome [6] | outcome [7] | outcome [8]
active: growth inhibition [4] 92%

OCCCCCCNc1nc(NCc2ccccc2-c2ccc(C(F)(F)F)cc2)nc(N2CCNCC2)n1
active: growth inhibition [4] 89%
inactive: growth inhibition [1] 16% | inhibition [2] 13% | inhibition [3] 2% | outcome [5] | outcome [6] | outcome [7] | outcome [8]

N#Cc1ccc2c(c1)CCN(CCC1CCC(NC(=O)Nc3cnc4ccccc4c3)CC1)C2 (stereo not given)
inactive: growth inhibition [1] 9% | inhibition [2] 14% | inhibition [3] 6% | outcome [5] | outcome [6] | outcome [7] | outcome [8]
active: growth inhibition [4] 93%

CCCOC(=O)C1=C(C)NC2=C(C(=O)CC(c3ccc(OC)c(OC)c3)C2)C1c1cccc(O)c1 (stereo not given)
inactive: inhibition [2] -10% | inhibition [3] -2% | outcome [5] | outcome [6] | outcome [7] | outcome [8]
active: growth inhibition [1] 99% | growth inhibition [4] 100%

COc1cc2nc(NCCC(C)C)n3nc(-c4ccccc4)nc3c2cc1OC
active: growth inhibition [1] 97% | growth inhibition [4] 94%
inactive: inhibition [2] -7% | inhibition [3] 4% | outcome [5] | outcome [6] | outcome [7] | outcome [8]

c1ccc2c(CNCCCCCCNCc3c(OCC4CC4)ccc4ccccc34)c(OCC3CC3)ccc2c1
active: growth inhibition [1] 97% | inhibition [2] 100% | growth inhibition [4] 93%
inactive: inhibition [3] -8% | outcome [5] | outcome [6] | outcome [7] | outcome [8]

Oc1ccc(Nc2nc(NCc3ccco3)c3ccccc3n2)cc1
active: growth inhibition [1] 78% | growth inhibition [4] 101%
inactive: inhibition [2] 7% | inhibition [3] -3% | outcome [5] | outcome [6] | outcome [7] | outcome [8]

COc1ccc2nc3ccccc3c(NCCN3CCN(C)CC3)c2c1
active: growth inhibition [4] 81%
inactive: growth inhibition [1] 10% | inhibition [2] 11% | inhibition [3] 1% | outcome [5] | outcome [6] | outcome [7] | outcome [8]

CCC(COCc1ccc(Cl)cc1)N(C)CCN(C)C(CC)COCc1ccc(Cl)cc1 (stereo not given)
inactive: inhibition [3] -5% | outcome [5] | outcome [6] | outcome [7] | outcome [8]
active: growth inhibition [1] 78% | inhibition [2] 89% | growth inhibition [4] 95%

CCCCCN1CCCC(NS(=O)(=O)c2ccc(C(=O)Nc3cccc(C(F)(F)F)c3)cc2)C1 (stereo not given)
inactive: growth inhibition [1] 3% | inhibition [2] 30% | inhibition [3] 5% | outcome [5] | outcome [6] | outcome [7] | outcome [8]
active: growth inhibition [4] 97%

COc1cccc(Nc2nc(C)cc(NCc3ccc(-n4ccnc4)cc3)n2)c1
active: growth inhibition [1] 99% | growth inhibition [4] 101%
inactive: inhibition [2] -13% | inhibition [3] -5% | outcome [5] | outcome [6] | outcome [7] | outcome [8]

CC(C)(CNCc1cc(Cl)cc(Cl)c1)c1nc(-c2ccc(Cl)c(O)c2)c(-c2ccnc(N)n2)[nH]1
inactive: growth inhibition [1] 2% | inhibition [3] -1% | outcome [5] | outcome [6] | outcome [7] | outcome [8]
active: inhibition [2] 54% | growth inhibition [4] 92%

CCc1cc(NC(=O)Nc2ccnc3ccccc23)ccc1OC
active: growth inhibition [4] 85%
inactive: growth inhibition [1] 24% | inhibition [2] -6% | inhibition [3] 2% | outcome [5] | outcome [6] | outcome [7] | outcome [8]

CN1CCN(CCCN(Cc2ccc(-c3ccc(CNC4CCCC4)cc3)cc2)C(=O)CCC2CCCC2)CC1
inactive: inhibition [3] 2% | outcome [5] | outcome [6] | outcome [7] | outcome [8]
active: growth inhibition [1] 96% | inhibition [2] 92% | growth inhibition [4] 98%

Cc1cc2nc(-c3ccc(C(=O)NCCCc4ccccc4)cc3)[nH]c2cc1C
active: growth inhibition [4] 91%
inactive: growth inhibition [1] 5% | inhibition [2] 7% | inhibition [3] -2% | outcome [5] | outcome [6] | outcome [7] | outcome [8]

COc1ccc2nccc([C@@H](O)CN3CCC(NC(=O)C(c4cc5ccccc5o4)N4CCC(Cc5ccccc5)CC4)CC3)c2c1 (stereo not given in full)
inactive: inhibition [2] 11% | inhibition [3] 0% | outcome [5] | outcome [6] | outcome [7] | outcome [8]
active: growth inhibition [1] 82% | growth inhibition [4] 100%

Cc1cccc(C)c1OC(=O)CSc1nnc(-c2ccccc2O)o1
active: growth inhibition [4] 97%
inactive: growth inhibition [1] -2% | inhibition [2] 11% | inhibition [3] 0% | outcome [5] | outcome [6] | outcome [7] | outcome [8]

CC1CC(C)CN(CC(O)CNC(=O)Nc2ccc(Br)cc2)C1 (stereo not given)
active: growth inhibition [4] 94%
inactive: growth inhibition [1] 44% | inhibition [2] 13% | inhibition [3] 5% | outcome [5] | outcome [6] | outcome [7] | outcome [8]

CC(C)CCN1CCCN(Cc2ccc(C(=O)Nc3ccc(Cl)cc3)cc2)CC1
inactive: growth inhibition [1] 15% | inhibition [2] 46% | inhibition [3] 4% | outcome [5] | outcome [6] | outcome [7] | outcome [8]
active: growth inhibition [4] 94%

CCCCN(CCCC)CCNC(=O)c1ccc(-c2nc3ccc(Cl)cc3[nH]2)c(OCC)c1
inactive: inhibition [2] 0% | inhibition [3] 9% | outcome [5] | outcome [6] | outcome [7] | outcome [8]
active: growth inhibition [1] 80% | growth inhibition [4] 101%

CN=C(NO)NCCN(C)C
active: growth inhibition [4] 88%
inactive: growth inhibition [1] -5% | inhibition [2] -1% | inhibition [3] -2% | outcome [5] | outcome [6] | outcome [7] | outcome [8]

Cc1cc(-c2ccc(NC(=O)c3coc4ccc(N5C[C@@H](C)N(C)[C@@H](C)C5)cc34)cc2C)cc(C)n1
active: growth inhibition [1] 62% | growth inhibition [4] 94%
inactive: inhibition [2] 13% | inhibition [3] -4% | outcome [5] | outcome [6] | outcome [7] | outcome [8]

O=C(NC1CCN(Cc2cccc(C(F)(F)F)c2)CC1)c1ccc(-c2cccc(Cl)c2)s1
active: growth inhibition [4] 89%
inactive: growth inhibition [1] 33% | inhibition [2] 26% | inhibition [3] -1% | outcome [5] | outcome [6] | outcome [7] | outcome [8]

CN(CCc1ccccc1)c1ncc(-c2cccc(CNCCC3CCCN3C)c2)cn1 (stereo not given)
active: growth inhibition [1] 98% | inhibition [2] 99% | growth inhibition [4] 92%
inactive: inhibition [3] -1% | outcome [5] | outcome [6] | outcome [7] | outcome [8]

FC(F)(F)Oc1cccc(CNc2noc(-c3sccc3Br)n2)c1
inactive: inhibition [2] 0% | inhibition [3] -3% | outcome [5] | outcome [6] | outcome [7] | outcome [8]
active: growth inhibition [1] 97% | growth inhibition [4] 100%

c1ccc2c(NCCCCCCCCCNc3ccnc4ccccc34)ccnc2c1
active: growth inhibition [1] 100% | inhibition [2] 57% | growth inhibition [4] 101%
inactive: inhibition [3] -3% | outcome [5] | outcome [6] | outcome [7] | outcome [8]

COc1ccc2ccccc2c1CCCCN1CCN(CC(c2ccc(F)cc2)N2CCN(C3CCCC3)CC2)CC1 (stereo not given)
inactive: inhibition [3] 6% | outcome [5] | outcome [6] | outcome [7] | outcome [8]
active: growth inhibition [1] 51% | inhibition [2] 88% | growth inhibition [4] 88%

COc1ccc2nccc([C@@H](O)CN3CCC(NCc4cc5c(F)ccc(F)c5[nH]4)CC3)c2n1
active: growth inhibition [1] 76% | growth inhibition [4] 101%
inactive: inhibition [2] 22% | inhibition [3] -6% | outcome [5] | outcome [6] | outcome [7] | outcome [8]

CCOc1cc(C(=O)NCCN(C(C)C)C(C)C)ccc1-c1nc2ccc(Cl)cc2[nH]1
active: growth inhibition [1] 90% | growth inhibition [4] 101%
inactive: inhibition [2] 4% | inhibition [3] 2% | outcome [5] | outcome [6] | outcome [7] | outcome [8]

CN(C)CCCN1CCN(Cc2ccc(-c3ccc(-c4nc5ccccc5[nH]4)s3)cc2)CC1
inactive: inhibition [2] 19% | inhibition [3] 4% | outcome [5] | outcome [6] | outcome [7] | outcome [8]
active: growth inhibition [1] 100% | growth inhibition [4] 102%

CC(C)C[C@H](NC(=O)c1cc2cc(OCCN3CCNCC3)ccc2o1)C(=O)NC1CC[C@@H](C)N(C(=O)Nc2ccc(Cl)cc2)CC1=O (stereo not given in full)
active: growth inhibition [1] 92% | growth inhibition [4] 90%
inactive: inhibition [2] -3% | inhibition [3] 6% | outcome [5] | outcome [6] | outcome [7] | outcome [8]

CC(=O)NCCNc1nccc(N2CCc3ncnc(Nc4ccc(OCc5ccccn5)c(Cl)c4)c3C2)n1
active: growth inhibition [1] 99% | growth inhibition [4] 99%
inactive: inhibition [2] -12% | inhibition [3] 10% | outcome [5] | outcome [6] | outcome [7] | outcome [8]

CC(C)C[C@H](NC(=O)c1ccc(OCCN2CCOCC2)cc1)C(=O)N[C@H](/C=N/N1CCN(C)C1=O)CCc1ccccc1
active: growth inhibition [1] 65% | growth inhibition [4] 90%
inactive: inhibition [2] 3% | inhibition [3] 3% | outcome [5] | outcome [6] | outcome [7] | outcome [8]

O=C(NCc1cccc(C(F)(F)F)c1)C1CCCN(C(=O)c2ccc(O)c(-c3ccc(Cl)c(Cl)c3)c2)C1 (stereo not given)
inactive: growth inhibition [1] 32% | inhibition [2] 1% | inhibition [3] 6% | outcome [5] | outcome [6] | outcome [7] | outcome [8]
active: growth inhibition [4] 94%

COc1ccc(CN2CCC(CN3CC4(OC3=O)c3ccccc3-c3ccccc34)C2)c(O)c1 (stereo not given)
inactive: inhibition [2] 22% | inhibition [3] -7% | outcome [5] | outcome [6] | outcome [7] | outcome [8]
active: growth inhibition [1] 79% | growth inhibition [4] 101%

Cc1cc(NC(=O)CCCN2CCN(c3cccc(Cl)c3Cl)CC2)ccc1N1CCN(C(C)C)CC1
active: growth inhibition [1] 53% | inhibition [2] 86% | growth inhibition [4] 102%
inactive: inhibition [3] -1% | outcome [5] | outcome [6] | outcome [7] | outcome [8]

O=C(Nc1ccc(Cl)cc1)Nc1ccc(-c2ccc(-c3nc4ccccc4[nH]3)cc2)cc1
active: growth inhibition [1] 99% | growth inhibition [4] 101%
inactive: inhibition [2] 47% | inhibition [3] 0% | outcome [5] | outcome [6] | outcome [7] | outcome [8]

COc1ccc(C(=O)NCc2ccc(N)nc2C)cc1Nc1ncc(-c2cccc(N(C)C)c2)cn1
inactive: inhibition [2] 9% | inhibition [3] -1% | outcome [5] | outcome [6] | outcome [7] | outcome [8]
active: growth inhibition [1] 68% | growth inhibition [4] 89%
